# Laboratory results: the supplement of paper PMC11001985
# Unmarked numbers belong to inactive results.
# Compound: C#CCNC(=O)CCSSCCC(=O)NCCc1ccc(C=O)c(C=O)c1
# Assay: lysine labeling ratio R10:1 (500 µM / 50 µM probe), SILAC-ABPP in living cells; higher = lower intrinsic lysine reactivity toward the probe, active = 2 or less
# Conditions: HeLa; probe concentrations 500 vs 50 µM
# Procedure, shortened: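 R, given per lysine, is the filtered median high-probe/low-probe MS1 peptide ratio, with the median then taken across forward and reverse replicates. Cells were living SILAC light and heavy HeLa cells in PBS at room temperature, labelled with 50 µM or 500 µM of an alkyne-tagged, disulfide-linked lysine probe. The ceiling applied is 20.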
# Chain of UniProt Q9P2B2 (Q9P2B2 whole entry): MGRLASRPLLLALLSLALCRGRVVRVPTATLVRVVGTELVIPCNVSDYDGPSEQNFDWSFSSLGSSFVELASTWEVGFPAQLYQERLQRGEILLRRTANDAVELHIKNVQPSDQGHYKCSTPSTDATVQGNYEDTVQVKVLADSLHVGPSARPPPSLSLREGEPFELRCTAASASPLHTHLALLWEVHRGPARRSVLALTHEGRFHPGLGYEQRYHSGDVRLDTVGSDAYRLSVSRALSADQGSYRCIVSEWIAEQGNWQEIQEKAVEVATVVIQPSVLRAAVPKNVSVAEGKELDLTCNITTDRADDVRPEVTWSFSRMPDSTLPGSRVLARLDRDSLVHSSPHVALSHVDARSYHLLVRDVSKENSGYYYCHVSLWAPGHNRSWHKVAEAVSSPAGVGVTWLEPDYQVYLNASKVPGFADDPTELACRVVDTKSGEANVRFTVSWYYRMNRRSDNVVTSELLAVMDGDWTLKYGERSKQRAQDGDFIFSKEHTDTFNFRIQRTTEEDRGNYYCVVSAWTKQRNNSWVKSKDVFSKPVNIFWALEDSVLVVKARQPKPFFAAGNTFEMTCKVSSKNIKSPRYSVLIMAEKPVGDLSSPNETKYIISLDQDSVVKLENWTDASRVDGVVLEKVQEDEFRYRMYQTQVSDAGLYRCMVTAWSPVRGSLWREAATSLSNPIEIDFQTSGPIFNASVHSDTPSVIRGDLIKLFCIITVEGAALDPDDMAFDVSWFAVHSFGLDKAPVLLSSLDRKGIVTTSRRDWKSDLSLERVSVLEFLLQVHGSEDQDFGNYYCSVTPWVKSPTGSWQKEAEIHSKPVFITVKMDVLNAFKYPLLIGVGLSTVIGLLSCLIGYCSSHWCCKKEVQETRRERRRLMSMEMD
# Chain of UniProt Q03167 (Q03167 whole entry): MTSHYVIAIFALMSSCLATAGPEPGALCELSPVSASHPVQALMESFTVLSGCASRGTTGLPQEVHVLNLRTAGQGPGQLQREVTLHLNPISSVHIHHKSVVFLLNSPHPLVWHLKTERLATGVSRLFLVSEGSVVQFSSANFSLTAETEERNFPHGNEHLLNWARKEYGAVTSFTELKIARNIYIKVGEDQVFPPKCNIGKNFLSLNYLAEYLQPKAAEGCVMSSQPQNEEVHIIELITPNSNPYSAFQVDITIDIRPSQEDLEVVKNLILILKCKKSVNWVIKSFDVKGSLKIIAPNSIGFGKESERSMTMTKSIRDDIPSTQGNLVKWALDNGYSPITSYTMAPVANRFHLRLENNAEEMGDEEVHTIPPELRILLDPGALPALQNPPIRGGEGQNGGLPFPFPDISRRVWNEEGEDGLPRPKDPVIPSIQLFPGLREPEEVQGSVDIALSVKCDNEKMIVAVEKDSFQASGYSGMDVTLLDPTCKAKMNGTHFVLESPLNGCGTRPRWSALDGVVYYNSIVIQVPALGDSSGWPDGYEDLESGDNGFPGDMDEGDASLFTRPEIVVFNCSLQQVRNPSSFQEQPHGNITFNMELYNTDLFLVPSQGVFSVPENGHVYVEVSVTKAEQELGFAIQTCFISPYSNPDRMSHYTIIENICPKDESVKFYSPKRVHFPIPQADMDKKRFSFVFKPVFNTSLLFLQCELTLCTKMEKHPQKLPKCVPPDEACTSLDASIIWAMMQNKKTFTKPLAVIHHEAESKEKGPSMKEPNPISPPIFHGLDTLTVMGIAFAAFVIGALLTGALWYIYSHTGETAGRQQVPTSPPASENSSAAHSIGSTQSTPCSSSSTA
# Chain of UniProt P38159 (P38159 whole entry): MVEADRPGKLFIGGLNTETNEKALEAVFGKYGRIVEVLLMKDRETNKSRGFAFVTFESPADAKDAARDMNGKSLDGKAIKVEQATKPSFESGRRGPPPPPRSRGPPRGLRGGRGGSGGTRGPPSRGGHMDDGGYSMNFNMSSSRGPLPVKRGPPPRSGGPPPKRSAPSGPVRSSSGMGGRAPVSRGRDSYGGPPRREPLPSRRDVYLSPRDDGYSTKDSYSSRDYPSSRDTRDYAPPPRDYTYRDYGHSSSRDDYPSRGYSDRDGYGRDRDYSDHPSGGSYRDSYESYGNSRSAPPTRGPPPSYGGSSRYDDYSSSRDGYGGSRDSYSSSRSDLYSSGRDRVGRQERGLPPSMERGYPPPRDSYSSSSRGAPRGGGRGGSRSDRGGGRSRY
# Chain of UniProt P78371 (P78371 whole entry): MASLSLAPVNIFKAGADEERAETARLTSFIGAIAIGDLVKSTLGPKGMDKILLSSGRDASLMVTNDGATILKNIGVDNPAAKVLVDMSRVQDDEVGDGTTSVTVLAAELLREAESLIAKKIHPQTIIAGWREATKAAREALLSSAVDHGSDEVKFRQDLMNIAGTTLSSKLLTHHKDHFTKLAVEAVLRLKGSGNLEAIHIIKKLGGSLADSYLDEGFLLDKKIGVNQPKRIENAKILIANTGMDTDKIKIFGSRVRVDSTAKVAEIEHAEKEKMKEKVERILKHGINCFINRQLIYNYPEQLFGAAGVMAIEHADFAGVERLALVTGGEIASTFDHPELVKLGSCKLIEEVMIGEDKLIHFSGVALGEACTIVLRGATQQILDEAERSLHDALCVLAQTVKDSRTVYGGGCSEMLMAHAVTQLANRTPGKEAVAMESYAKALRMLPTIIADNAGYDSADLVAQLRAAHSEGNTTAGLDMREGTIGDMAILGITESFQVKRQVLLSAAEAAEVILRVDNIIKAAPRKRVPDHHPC
# Chain of UniProt P08670 (P08670 whole entry): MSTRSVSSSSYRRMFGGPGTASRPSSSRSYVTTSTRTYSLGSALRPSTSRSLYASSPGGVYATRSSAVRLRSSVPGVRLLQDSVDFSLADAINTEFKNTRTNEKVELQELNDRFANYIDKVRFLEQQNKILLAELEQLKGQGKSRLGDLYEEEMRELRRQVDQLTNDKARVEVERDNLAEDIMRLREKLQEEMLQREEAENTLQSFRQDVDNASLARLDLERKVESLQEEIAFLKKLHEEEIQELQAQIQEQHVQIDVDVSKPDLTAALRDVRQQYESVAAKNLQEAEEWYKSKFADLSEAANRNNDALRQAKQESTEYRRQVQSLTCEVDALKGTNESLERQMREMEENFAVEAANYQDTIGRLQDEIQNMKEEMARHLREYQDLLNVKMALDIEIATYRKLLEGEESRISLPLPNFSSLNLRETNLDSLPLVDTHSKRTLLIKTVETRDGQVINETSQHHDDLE
# Chain of UniProt P02768 (P02768 whole entry): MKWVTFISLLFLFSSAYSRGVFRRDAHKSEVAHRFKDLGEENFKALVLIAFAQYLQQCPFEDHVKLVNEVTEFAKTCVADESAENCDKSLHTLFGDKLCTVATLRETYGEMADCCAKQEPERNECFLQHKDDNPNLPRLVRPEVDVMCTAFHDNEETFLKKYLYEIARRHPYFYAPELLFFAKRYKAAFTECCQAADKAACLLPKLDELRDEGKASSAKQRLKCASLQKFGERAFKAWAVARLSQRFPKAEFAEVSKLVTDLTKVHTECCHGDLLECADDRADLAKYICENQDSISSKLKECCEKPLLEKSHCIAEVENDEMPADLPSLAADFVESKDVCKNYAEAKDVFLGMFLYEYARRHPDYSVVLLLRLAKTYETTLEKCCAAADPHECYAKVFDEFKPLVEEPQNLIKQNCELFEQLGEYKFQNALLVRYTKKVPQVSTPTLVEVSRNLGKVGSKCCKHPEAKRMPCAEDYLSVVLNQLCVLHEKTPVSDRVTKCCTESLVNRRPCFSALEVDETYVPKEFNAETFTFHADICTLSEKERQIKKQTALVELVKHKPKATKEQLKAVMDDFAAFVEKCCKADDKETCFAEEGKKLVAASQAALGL
# Chain of UniProt P40227 (P40227 whole entry): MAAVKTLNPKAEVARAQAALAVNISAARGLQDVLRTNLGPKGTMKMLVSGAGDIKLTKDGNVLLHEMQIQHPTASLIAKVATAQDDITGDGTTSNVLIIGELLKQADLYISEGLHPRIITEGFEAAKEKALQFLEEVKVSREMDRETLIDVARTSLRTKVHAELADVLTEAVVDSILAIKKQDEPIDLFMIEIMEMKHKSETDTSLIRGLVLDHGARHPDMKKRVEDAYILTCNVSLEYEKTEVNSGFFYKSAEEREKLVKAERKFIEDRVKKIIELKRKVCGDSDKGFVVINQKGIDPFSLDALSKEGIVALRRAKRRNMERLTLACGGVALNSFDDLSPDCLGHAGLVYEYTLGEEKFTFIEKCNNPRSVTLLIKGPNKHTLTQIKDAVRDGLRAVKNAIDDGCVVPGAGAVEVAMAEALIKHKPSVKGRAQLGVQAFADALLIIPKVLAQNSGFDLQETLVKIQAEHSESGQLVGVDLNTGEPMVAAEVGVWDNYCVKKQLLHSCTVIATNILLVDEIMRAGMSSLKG
# Chain of UniProt O75390 (O75390 whole entry): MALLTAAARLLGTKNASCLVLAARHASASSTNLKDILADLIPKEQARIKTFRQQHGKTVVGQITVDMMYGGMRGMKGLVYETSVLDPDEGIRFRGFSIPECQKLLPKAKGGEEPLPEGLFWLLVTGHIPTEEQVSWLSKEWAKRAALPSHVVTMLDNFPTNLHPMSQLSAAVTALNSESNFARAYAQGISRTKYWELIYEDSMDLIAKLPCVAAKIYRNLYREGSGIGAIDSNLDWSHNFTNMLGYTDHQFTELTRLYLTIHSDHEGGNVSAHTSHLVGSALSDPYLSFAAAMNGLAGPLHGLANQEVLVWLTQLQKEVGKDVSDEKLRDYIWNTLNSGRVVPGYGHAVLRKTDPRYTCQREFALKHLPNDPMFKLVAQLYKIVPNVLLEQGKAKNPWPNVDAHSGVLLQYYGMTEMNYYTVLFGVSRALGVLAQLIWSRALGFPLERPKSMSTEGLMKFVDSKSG
# Chain of UniProt P30041 (P30041 whole entry): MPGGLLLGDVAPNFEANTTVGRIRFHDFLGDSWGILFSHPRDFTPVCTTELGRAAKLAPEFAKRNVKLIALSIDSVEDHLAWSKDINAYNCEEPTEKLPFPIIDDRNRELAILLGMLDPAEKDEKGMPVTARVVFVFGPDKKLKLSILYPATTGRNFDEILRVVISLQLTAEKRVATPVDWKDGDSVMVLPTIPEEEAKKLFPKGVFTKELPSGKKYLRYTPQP
row,Target,lysine labeling ratio R10:1
1,UniProt P62805 (lysine site: K92),7.01
2,CCT6A (lysine site: K251) (UniProt P40227),1.04 (active)
3,ALDOA (lysine site: K14) (UniProt P04075),5.1
4,PCBP2 (lysine site: K309) (UniProt Q15366),3.28
5,XRCC6 (lysine site: K516) (UniProt P12956),0.712 (active)
6,LMAN1 (lysine site: K346) (UniProt P49257),9.39
7,IARS (lysine site: K382) (UniProt P41252),3.02
8,RBMX (lysine site: K217) (UniProt P38159),8.01
9,PTGFRN (lysine site: K435) (UniProt Q9P2B2),5.47
10,CELSR2 (lysine site: K2183) (UniProt Q9HCU4),4.05
11,VIM (lysine site: K168) (UniProt P08670),3.85
12,CAPZB (lysine site: K237) (UniProt P47756),1.4 (active)
13,THBS1 (lysine site: K50) (UniProt P07996),4.26
14,NRP1 (lysine site: K538) (UniProt O14786),2.73
15,CD82 (lysine site: K114) (UniProt P27701),0.977 (active)
16,ANXA2 (lysine site: K204) (UniProt P07355),7.37
17,TGFBR3 (lysine site: K667) (UniProt Q03167),0.83 (active)
18,CCT2 (lysine site: K250) (UniProt P78371),1.5 (active)
19,UniProt P26012 (lysine site: K515),1.07 (active)
20,THRAP3 (lysine site: K519) (UniProt Q9Y2W1),3.8

row,Target,lysine labeling ratio R10:1
1,ITGAV (lysine site: K360) (UniProt P06756),1.23 (active)
2,UniProt Q15149 (lysine site: K630),7.1
3,UniProt P60709 (lysine site: K18),4.98
4,UniProt P21589 (lysine site: K232),1.92 (active)
5,UniProt P02768 (lysine site: K229),5.69
6,CD9 (lysine site: K131) (UniProt P21926),7.57
7,CS (lysine site: K43) (UniProt O75390),4.66
8,UniProt P61978 (lysine site: K198),1.88 (active)
9,RPL34 (lysine site: K62) (UniProt P49207),10.1
10,UniProt Q8WXI7 (lysine site: K12412),1.99 (active)
11,FSCN1 (lysine site: K74) (UniProt Q16658),1.36 (active)
12,SH3BP4 (lysine site: K679) (UniProt Q9P0V3),3.02
13,NOTCH2 (lysine site: K1350) (UniProt Q04721),2.12
14,ERLIN2 (lysine site: K205) (UniProt O94905),3.71
15,UniProt P62280 (lysine site: K30),4.32
16,RPS19 (lysine site: K115) (UniProt P39019),1.86 (active)
17,FLNB (lysine site: K746) (UniProt O75369),3.48
18,UniProt P05187 (lysine site: K262),0.97 (active)
19,PRDX6 (lysine site: K63) (UniProt P30041),2.85
20,TFRC (lysine site: K344) (UniProt P02786),9.15
